Test results reported in PubChem BioAssay (EPA / NIEHS).
Activity calls are given as the source filed them. The calls were made as follows: active = hit-call score of the fitted dose curve at least 0.9, where 1 is the maximum; inactive = score below 0.9.

read-out: Cytochrome P450 3A4 (Homo sapiens) (UniProt P08684); assay: LTEA_HepaRG_CYP3A4: Life Technologies and Expression Analysis (LTEA) Assay for CYP3A4 using HepaRG (AID 2283487); details: mRNA level, 48 h; actives raise or lower the signal
Method in brief: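 In a human hepatic line (HepaRG), duplicate wells were treated 48 h with up to 100 uM chemical in half-log dilutions. Endpoint: CYP3A4 mRNA induction or loss relative to 0.5% DMSO vehicle, by qRT-PCR.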

Sequence of Cytochrome P450 3A4 (Homo sapiens) (P08684 whole entry, looked up): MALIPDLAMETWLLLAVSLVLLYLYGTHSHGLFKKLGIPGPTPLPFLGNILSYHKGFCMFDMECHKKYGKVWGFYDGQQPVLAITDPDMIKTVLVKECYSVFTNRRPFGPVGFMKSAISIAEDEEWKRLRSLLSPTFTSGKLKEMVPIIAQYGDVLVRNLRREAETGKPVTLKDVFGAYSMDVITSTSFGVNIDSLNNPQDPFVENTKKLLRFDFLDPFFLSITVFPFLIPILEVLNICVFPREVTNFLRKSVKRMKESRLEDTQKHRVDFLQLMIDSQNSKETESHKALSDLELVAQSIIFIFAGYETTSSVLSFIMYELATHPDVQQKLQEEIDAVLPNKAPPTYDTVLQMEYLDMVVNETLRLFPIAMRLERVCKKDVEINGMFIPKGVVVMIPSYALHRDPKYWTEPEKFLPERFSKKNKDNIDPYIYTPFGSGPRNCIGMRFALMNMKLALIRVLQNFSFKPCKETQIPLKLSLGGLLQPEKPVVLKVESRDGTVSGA

SMILES | outcome | AC50
CCCCCCCCCCCCN1CCCC1=O | inactive | 
CC(C)(C)c1cccc(C(C)(C)C)c1O | inactive | 
CCCCCCCCCCCCc1ccccc1S(=O)(=O)O |  | 89.6 µM (active)
CCCCCCCCCCCCCCCS(=O)(=O)Oc1ccccc1 |  | 9.56 µM (active)
CCCCOCCO | inactive | 
CCCCCCCCC(=O)O | inactive | 
CC(=O)CC(C)(C)O | inactive | 
CCC(C)(C)C1CCC(O)CC1 (stereo not drawn) | inactive | 
CC(C)CCCCCCOC(=O)CCCCC(=O)OCCCCCCC(C)C | inactive | 
COC(=O)CCCCC(=O)OC | inactive | 
OCCC(F)(F)C(F)(F)C(F)(F)C(F)(F)C(F)(F)C(F)(F)F | inactive | 
C[C@@H]1C[C@H]2[C@@H]3CCC4=CC(=O)C=C[C@]4(C)[C@@]3(F)[C@@H](O)C[C@]2(C)[C@@]1(O)C(=O)COP(=O)(O)O |  | 9.66 µM (active)
CCOC(=O)CC(O)(CC(=O)OCC)C(=O)OCC | inactive | 
NC(=O)N1C(=O)C(C(=O)c2cc(Cl)cs2)c2cc(F)c(Cl)cc21 (stereo not drawn) |  | 24.6 µM (active)
COCC(C)OCC(C)O (stereo not drawn) | inactive | 
CC[C@H](C)[C@@H](C(=O)O)n1sc2ccccc2c1=O | inactive | 
Nc1cccc2c(N)cccc12 | inactive | 
OC1CCCCC1 | inactive | 
COc1ccc([N+](=O)[O-])cc1N | inactive | 
O=c1c(-c2ccc(O)cc2)coc2cc(O)ccc12 | inactive | 
CCCOc1sc(C(=O)N2CCC(c3cc(CN)ccc3F)CC2)c(C)c1Br | inactive | 
Cc1cc(CCN2CCN(c3nsc4ccccc34)CC2)cc2c1NC(=O)CC2(C)C |  | 92 µM (active)
c1ccc2c(c1)ccc1ccccc12 |  | 7.1 µM (active)
